Several values for one entry are separate records, joined by “and”; a condition that tells them apart may be missing. Equal values may be shown once. A structure can be active in one record and inactive in another. Activity calls are given as the source filed them. The calls were made as follows: active = hit-call score of the fitted dose curve at least 0.9, where 1 is the maximum; inactive = score below 0.9.
Assay: ATG_Ets_CIS: Attagene CIS-FACTORIAL HepG2 Assay for human Erythroblast Transformation Specific (ETS) (AID 2282941)
Conditions: HepG2 ETS cis-reporter transcription, actives raise or lower the signal
Method: ATG_CIS is a cell-based, multiplexed-readout assay that uses HepG2, a human liver cell line, with measurements taken at 24 hours after chemical dosing in a 24-well plate.ATG_Ets_CIS is one of 52 assay component(s) measured or calculated from the ATG_CIS assay. It is designed to make measurements of mRNA induction, a form of inducible reporter, as detected with fluorescence intensity signals by Reverse transcription polymerase chain reaction (RT-PCR) and Capillary electrophoresis technology.Data from the assay component ATG_Ets_CIS was analyzed into 1 assay endpoint. This assay endpoint, ATG_Ets_CIS, was analyzed with bidirectional fitting relative to DMSO as the negative control and baseline of activity. Using a type of inducible reporter, measures of mRNA for gain or loss-of-signal activity can be used to understand the reporter gene at the transcription factor-level as they relate to the gene ETS1. Furthermore, this assay endpoint can be referred to as a primary readout, because this assay has produced multiple assay endpoints where this one serves a reporter gene function. To generalize the intended target to other relatable targets, this assay endpoint is annotated to the dna binding intended target family, where the subfamily is winged helix-turn-helix.
Human liver HepG2 cells are transiently transfected with multiple reporter transcription units (MRTUs) in 6-well plates using FuGene 6 reagent (Roche; 3 ml FuGene/1 mg DNA). The MRTU constructs are regulated by a cis-regulating element (promoter). […] A major difference between the CIS and TRANS system is that in CIS activities of endogenous TFs are measured, whereas the TRANS assay evaluates changes in activities of exogenous, chimeric NR-Gal4 proteins. […] At the end of 24 hour incubation, total RNA was isolated using TriZol reagent (Invitrogen). The isolated RNA is then reverse-transcribed using oligo(dT) primer and Mo-MLV reverse transcriptase (Invitrogen) with DNAse I (Ambion) treatment for 30 min. The one-tenth of the produced cDNA was amplified by PCR using Taq DNA polymerase (Invitrogen) and two reporter sequence-specific primers. The PCR products were fluorescently labeled by primer extension with 6-arboxyfluorescein (6-FAM) 5'-labeled reporter sequence-specific primer (2 min at 95 C, 20 s at 68 C and 10 min at 72 C) and these products were digested with 5U of HpaI (New England Biolabs) for 2h at 37 C. The fragments were purified using Qiaquick PCR columns (Qiagen), analyzed on an ABI 3130xL genetic analyzer (Applied Biosystems) with peak positions identified by using a set of X-rhodamine (ROX)-labeled MapMarker1000 molecular weight standards (BioVentures). The raw capillary electrophoresis data was processed using Attagraph software (Attagene).

Q: For `C[C@H](CCC(=O)O)[C@H]1CC[C@H]2[C@@H]3CC[C@@H]4C[C@H](O)CC[C@]4(C)[C@H]3CC[C@]12C`, which outcome is on record?
A: The outcome was “inactive”.

Q: With `COc1ccccc1NC(=O)CC(C)=O` as the compound, how does the outcome read?
A: Its outcome is “inactive”.

Q: For `CCC(C)(C)C1CCC(OC)CC1` (stereo not given), which outcome is on record?
A: The outcome was “inactive”.

Q: Which outcome does the source give for `CCCc1ccc(N)cc1` here?
A: Its outcome is “inactive”.

Q: With `C=C/C(C)=C/C/C=C(\C)CCC=C(C)C` as the compound, how does the outcome read?
A: The outcome was “inactive”.

Q: With `CC(C)(O)C(=O)c1ccc(OCCO)cc1` as the compound, how does the outcome read?
A: Its outcome is “inactive”.

Q: Which outcome does the source give for `CC(C)N1C(=O)c2ccccc2C1=O` here?
A: Its outcome is “inactive”.

Q: With `CC/C=C\CCOC(C)OCC` (stereo not given) as the compound, how does the outcome read?
A: The outcome was “inactive”.

Q: Which outcome does the source give for `Cc1ccccc1S` here?
A: Its outcome is “inactive”.

Q: For `CCCCOCCOCCO`, which outcome is on record?
A: The outcome was “inactive”.

Q: For `CCC(=O)OC(C)(C)C1CC=C(C)CC1` (stereo not given), which outcome is on record?
A: Its outcome is “inactive”.

Q: With `COc1ccc(OC)cc1` as the compound, how does the outcome read?
A: Its outcome is “inactive”.

Q: Which outcome does the source give for `CC(C)(C)c1cccc(O)c1` here?
A: Its outcome is “inactive”.

Q: Which AC50 does the source give for `O=c1cc(-c2ccc(O)cc2)oc2cc(O)cc(O)c12` here?
A: The AC50 was 17.5 µM (active).

Q: With `Nc1ccc(N)c([N+](=O)[O-])c1` as the compound, how does the outcome read?
A: Its outcome is “inactive”.

Q: For `CC(=O)c1ccc(C)cc1`, which outcome is on record?
A: The outcome was “inactive”.

Q: Which outcome does the source give for `CC(C)(CO)CO` here?
A: The outcome was “inactive”.

Q: For `CN(C)C`, which outcome is on record?
A: The outcome was “inactive”.

Q: For `O=C(c1ccc(OCCN2CCCCC2)cc1)c1c(-c2ccc(O)cc2)sc2cc(O)ccc12`, which AC50 is on record?
A: Its AC50 is 13.6 µM (active) and 17 µM (active).

Q: What about the outcome of the same compound?
A: The outcome was “inactive”.

Q: For `O=S1(=O)CC=CC1`, which outcome is on record?
A: Its outcome is “inactive”.

Q: With `CC1=CC(O)CC(C)(C)C1` (stereo not given) as the compound, how does the outcome read?
A: The outcome was “inactive”.

Q: With `C1=COCCC1` as the compound, how does the outcome read?
A: Its outcome is “inactive”.

Q: Which outcome does the source give for `CC(C)N(c1ccccc1)C(C)C` here?
A: Its outcome is “inactive”.

Q: With `C=C(C)C(=O)OCCOCCOC(=O)C(=C)C` as the compound, how does the outcome read?
A: Its outcome is “inactive”.

Q: With `CC1(C)[C@H](C=C(Cl)Cl)[C@H]1C(=O)OCc1cccc(Oc2ccccc2)c1` as the compound, how does the outcome read?
A: Its outcome is “inactive”.

Q: Which outcome does the source give for `CCCCCC1CCC(=O)O1` (stereo not given) here?
A: The outcome was “inactive”.

Q: With `CCO[Si](CCC#N)(OCC)OCC` as the compound, how does the outcome read?
A: Its outcome is “inactive”.

Q: With `CCC(C)(C)C1CCC(=O)CC1` as the compound, how does the outcome read?
A: Its outcome is “inactive”.

Q: Which outcome does the source give for `CC(=O)OC(C)(C)C1CC=C(C)CC1` (stereo not given) here?
A: The outcome was “inactive”.

Q: With `CCCCC1CCCCC(=O)O1` (stereo not given) as the compound, how does the outcome read?
A: Its outcome is “inactive”.

Q: For `CC(=O)C1C(=O)C=C(C)OC1=O` (stereo not given), which outcome is on record?
A: Its outcome is “inactive”.

Q: With `CC(C)Cc1ccc(C(C)C(=O)O)cc1` (stereo not given) as the compound, how does the outcome read?
A: Its outcome is “inactive”.

Q: Which outcome does the source give for `COc1ccc2[nH]cc(CCNC(C)=O)c2c1` here?
A: The outcome was “inactive”.

Q: Which outcome does the source give for `CCCCCCCOC(C)=O` here?
A: Its outcome is “inactive”.

Q: With `C=CC(C)(CCC=C(C)C)OC(=O)CC` (stereo not given) as the compound, how does the outcome read?
A: Its outcome is “inactive”.

Q: For `CCCCCCCCCOS(=O)(=O)O`, which outcome is on record?
A: Its outcome is “inactive”.

Q: Which outcome does the source give for `OCCCO` here?
A: The outcome was “inactive”.

Q: With `CCCC(O)C(CC)CO` (stereo not given) as the compound, how does the outcome read?
A: Its outcome is “inactive”.

Q: With `CCCCCCCCCCCCN1CCOCC1` as the compound, how does the outcome read?
A: Its outcome is “inactive”.

Source: PubChem BioAssay (EPA / NIEHS)
